# Measurements reported in PubChem BioAssay.
# The source made the active and inactive calls.
# Columns and labels:
# [1] = test system: Plasmodium falciparum Sir2 (PF13_0152, Sir2A); assay: pfSir2 binders on small-molecule microarrays, primary screen, biochemical, small-molecule microarray, 635 nm fluorescence (AID 1098); conditions: small-molecule microarray binding, fluorescence 635 nm; higher = more signal;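 also: score merges spot fluorescence intensity with its signal-to-noise ratio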
# [2] = small-molecule microarray binders of probe aDKK1, primary screen, biochemical, biotinylated probe, 635/667 nm fluorescence (AID 1099); conditions: higher = more signal;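 also: score merges 667nm spot fluorescence with signal to noise across triplicate slides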
# [3] = small-molecule microarray binders of probe aCHRDL2, primary screen, biochemical, biotinylated probe, 635/667 nm fluorescence (AID 1100); conditions: higher = more signal
# [4] = splicing luciferase reporter signal modulators, primary screen, spliceosome inhibition project, cell-based, HEK293, splice +/- reporter (AID 1101); conditions: luminescence, 24 h, higher = more signal, called active from +8 up or from −8 down;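 also: HEK293 cells carrying a splicing-competent luciferase reporter gene; test concentration not given here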
# [5] = biological target: Fibroblast growth factor 10 (Homo sapiens) (UniProt O15520); assay: FGF10 binders on small-molecule microarrays, primary screen, biochemical, small-molecule microarray, 635 nm fluorescence (AID 1102); conditions: FGF10 binding, fluorescence 635 nm, higher = more signal
# [6] = test system: glycogen synthase kinase-3 (GSK3A per assay name; protocol says GSK3B); assay: GSK3 binders on small-molecule microarrays, primary screen, biochemical, small-molecule microarray, 635 nm fluorescence, GSK3A (AID 1103); conditions: small-molecule microarray binding, fluorescence 635 nm; higher = more signal; also: the record names both GSK3A and GSK3B
# [7] = biological target: Epidermal growth factor receptor (Homo sapiens) (UniProt P00533); assay: EGFR binders on small-molecule microarrays, primary screen, biochemical, small-molecule microarray, 635 nm fluorescence (AID 1104); conditions: EGFR binding, higher = more signal;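 also: score merges 667 nm emission intensity with spot signal to noise over triplicate slides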
# [8] = biological target: Follistatin-related protein 3 (Homo sapiens) (UniProt O95633); assay: FSTL3 binders on small-molecule microarrays, primary screen, biochemical, small-molecule microarray, 635 nm fluorescence (AID 1105); conditions: FSTL3 binding, higher = more signal;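 also: score merges emission near 667 nm and signal to noise per printed spot across three slides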
# [9] = biological target: Dickkopf-related protein 1 (Homo sapiens) (UniProt O94907); assay: DKK1 binders on small-molecule microarrays, primary screen, biochemical, small-molecule microarray, 635 nm fluorescence scan (AID 1106); conditions: DKK1 binding, higher = more signal;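 also: score merges emission near 667 nm with signal to noise over three replicate slides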
# [10] = test system: Inhibin beta A chain (activin A); assay: INHBA (activin A) binders on microarrays, primary screen, biochemical, small-molecule microarray, 635 nm fluorescence scan (AID 1107); conditions: small-molecule microarray binding, higher = more signal;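 also: mouse activin A protein probed at 4.33 µg/mL on printed slides; score merges bound-protein fluorescence near 667 nm with spot signal-to-noise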
# [11] = test system: Human papillomavirus type 1a protein E7 (residues 44-93); assay: HPV1a E7 fragment binders on microarrays, primary screen, biochemical, small-molecule microarray, residues 44-93, 635 nm fluorescence (AID 1108); conditions: small-molecule microarray binding, fluorescence 635 nm; higher = more signal;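 also: E7 fragment applied at 1 µg/mL in TBST for 1 h at 4 C; score combines spot fluorescence with its signal to noise ratio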
# [12] = modulators of HCV replicon luciferase signal, primary screen, HCV replication inhibitor project, Huh7 cells, luciferase reporter (AID 1109); conditions: 48 h, higher = more signal;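 also: huh7 hepatoma cells harbouring a luciferase neomycin HCV replicon reporter; luciferase luminescence as measure of HCV replicon replication; test concentration not given here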
# [13] = biological target: Left-right determination factor 2 (Homo sapiens) (UniProt O00292); assay: LEFTY2 binders on small-molecule microarrays, primary screen, biochemical, small-molecule microarray, 635 nm fluorescence scan (AID 1110); conditions: LEFTY2 binding, higher = more signal
# [14] = biological target: Calmodulin-1 (Homo sapiens) (UniProt P0DP23); assay: CALM1 binders on microarrays, EGTA buffer, profiling panel, biochemical, small-molecule microarray, Cy5-labelled CALM1 (AID 1111); conditions: Cy5-CALM1 binding fluorescence, higher = more signal;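 also: labelled calmodulin applied in Tris saline Tween buffer holding calcium plus EGTA and DTT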
# [15] = biological target: Calmodulin-1 (Homo sapiens) (UniProt P0DP23); assay: calcium-bound CALM1 binders on microarrays, profiling panel, artefact control for SMM control-protein annotation, biochemical, small-molecule microarray, Cy5-labelled CALM1, plus calcium (AID 1112); conditions: Cy5-CALM1 binding fluorescence, higher = more signal;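 also: score merges spot fluorescence with signal to noise from triplicate slides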
# [16] = small-molecule microarray binders of probe aWnt5a, primary screen, biochemical, biotinylated probe, 635/667 nm fluorescence (AID 1113); conditions: higher = more signal;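 also: score merges 667 nm fluorescence intensity with signal-to-noise per printed feature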
# [17] = small-molecule microarray binders of probe aShh, primary screen, biochemical, biotinylated probe, 635/667 nm fluorescence (AID 1114); conditions: higher = more signal;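 also: probe is biotin-labelled aShh protein from a stem cell growth factor screen; measures binding of labelled protein to compounds printed on the slide; score merges feature fluorescence at 667 nm with signal-to-noise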
# [18] = small-molecule microarray binders of probe aNog, primary screen, biochemical, biotinylated probe, 635/667 nm fluorescence (AID 1115); conditions: higher = more signal;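 also: probe is biotinylated aNog protein used at 0.15 µg/mL for 1 h at 4 C; z-score combines 667 nm fluorescence of each spot with its signal to noise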
# [19] = biological target: Torsin-1A-interacting protein 1 (Homo sapiens) (UniProt Q5JTV8); assay: LAP1 binders from COS7 cell lysate, primary screen, small-molecule microarray, 635/667 nm fluorescence (AID 1116); conditions: COS7-hLAP1 lysate binding, 635 nm fluorescence, higher = more signal
# [20] = biological target: Alpha-bungarotoxin (Bungarus multicinctus) (UniProt P60615); assay: alpha-bungarotoxin binders on microarray, profiling panel, artefact control for SMM control protein annotation, biochemical, small-molecule microarray, Alexa647 label, 635/667 nm fluorescence (AID 1117); conditions: alpha-BTX-A647 binding fluorescence, higher = more signal
# Chain of Alpha-bungarotoxin (Bungarus multicinctus) (P60615 whole entry, looked up): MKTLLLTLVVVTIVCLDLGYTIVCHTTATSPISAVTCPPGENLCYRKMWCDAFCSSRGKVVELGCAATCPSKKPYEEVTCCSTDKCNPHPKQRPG
# Chain of Follistatin-related protein 3 (Homo sapiens) (O95633 whole entry, looked up): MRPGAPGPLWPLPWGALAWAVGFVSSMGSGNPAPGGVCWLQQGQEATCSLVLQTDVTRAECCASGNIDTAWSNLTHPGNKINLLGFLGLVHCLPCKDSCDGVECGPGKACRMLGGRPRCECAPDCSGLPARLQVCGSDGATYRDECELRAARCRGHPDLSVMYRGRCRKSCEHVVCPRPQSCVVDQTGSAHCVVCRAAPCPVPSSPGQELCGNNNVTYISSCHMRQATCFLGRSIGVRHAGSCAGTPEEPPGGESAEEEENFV
# Chain of Fibroblast growth factor 10 (Homo sapiens) (O15520 whole entry, looked up): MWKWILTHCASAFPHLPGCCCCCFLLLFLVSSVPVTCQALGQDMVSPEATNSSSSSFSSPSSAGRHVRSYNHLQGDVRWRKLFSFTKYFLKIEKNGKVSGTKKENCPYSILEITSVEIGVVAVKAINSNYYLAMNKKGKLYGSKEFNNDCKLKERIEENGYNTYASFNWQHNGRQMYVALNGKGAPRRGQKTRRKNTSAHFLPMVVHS
# Chain of Epidermal growth factor receptor (Homo sapiens) (P00533 whole entry, looked up): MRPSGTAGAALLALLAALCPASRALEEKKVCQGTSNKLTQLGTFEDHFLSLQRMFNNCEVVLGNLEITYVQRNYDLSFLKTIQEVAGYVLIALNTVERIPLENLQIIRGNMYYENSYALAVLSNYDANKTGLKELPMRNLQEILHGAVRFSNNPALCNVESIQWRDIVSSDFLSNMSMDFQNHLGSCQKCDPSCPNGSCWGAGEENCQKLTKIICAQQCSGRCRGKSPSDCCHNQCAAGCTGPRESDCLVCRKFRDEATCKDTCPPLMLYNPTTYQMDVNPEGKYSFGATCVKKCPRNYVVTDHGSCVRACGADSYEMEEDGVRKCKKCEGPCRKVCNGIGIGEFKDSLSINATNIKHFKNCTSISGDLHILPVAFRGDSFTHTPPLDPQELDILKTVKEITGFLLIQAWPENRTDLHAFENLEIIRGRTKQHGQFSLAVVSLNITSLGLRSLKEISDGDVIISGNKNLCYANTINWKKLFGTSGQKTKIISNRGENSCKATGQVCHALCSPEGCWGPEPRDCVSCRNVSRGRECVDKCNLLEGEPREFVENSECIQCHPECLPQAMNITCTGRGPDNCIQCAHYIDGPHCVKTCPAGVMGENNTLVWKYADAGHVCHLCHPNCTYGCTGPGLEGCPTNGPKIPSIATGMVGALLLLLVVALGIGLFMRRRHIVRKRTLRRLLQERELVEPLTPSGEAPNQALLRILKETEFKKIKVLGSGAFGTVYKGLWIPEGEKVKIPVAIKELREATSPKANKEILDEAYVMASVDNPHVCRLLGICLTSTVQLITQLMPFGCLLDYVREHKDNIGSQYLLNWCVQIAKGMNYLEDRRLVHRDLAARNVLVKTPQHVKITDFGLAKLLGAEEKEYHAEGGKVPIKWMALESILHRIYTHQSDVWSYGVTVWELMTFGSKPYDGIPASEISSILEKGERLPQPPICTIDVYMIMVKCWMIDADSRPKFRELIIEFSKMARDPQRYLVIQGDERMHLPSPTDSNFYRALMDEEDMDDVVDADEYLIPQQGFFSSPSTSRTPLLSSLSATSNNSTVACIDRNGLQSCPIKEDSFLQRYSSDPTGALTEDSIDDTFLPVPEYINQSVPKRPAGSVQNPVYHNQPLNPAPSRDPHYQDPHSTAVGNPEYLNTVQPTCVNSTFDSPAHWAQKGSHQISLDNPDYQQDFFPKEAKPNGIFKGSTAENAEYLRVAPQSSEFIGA
# Chain of Dickkopf-related protein 1 (Homo sapiens) (O94907 whole entry, looked up): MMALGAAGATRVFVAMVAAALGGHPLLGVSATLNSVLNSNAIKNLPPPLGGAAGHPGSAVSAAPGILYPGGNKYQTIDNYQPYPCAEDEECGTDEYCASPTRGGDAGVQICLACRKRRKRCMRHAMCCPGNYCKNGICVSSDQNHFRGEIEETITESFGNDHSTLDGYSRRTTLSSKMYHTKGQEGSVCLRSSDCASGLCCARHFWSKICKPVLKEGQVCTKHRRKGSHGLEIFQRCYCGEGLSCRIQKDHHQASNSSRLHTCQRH
# Chain of Left-right determination factor 2 (Homo sapiens) (O00292 whole entry, looked up): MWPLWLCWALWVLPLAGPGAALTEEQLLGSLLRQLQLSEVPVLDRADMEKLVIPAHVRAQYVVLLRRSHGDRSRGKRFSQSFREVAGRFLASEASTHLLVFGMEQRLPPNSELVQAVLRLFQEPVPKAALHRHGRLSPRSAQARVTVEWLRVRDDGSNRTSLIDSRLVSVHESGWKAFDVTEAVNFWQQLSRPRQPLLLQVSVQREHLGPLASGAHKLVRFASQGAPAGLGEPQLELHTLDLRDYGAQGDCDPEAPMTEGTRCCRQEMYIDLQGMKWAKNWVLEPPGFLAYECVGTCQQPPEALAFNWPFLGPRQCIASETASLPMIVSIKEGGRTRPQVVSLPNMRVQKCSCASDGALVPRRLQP
# Chain of Torsin-1A-interacting protein 1 (Homo sapiens) (Q5JTV8 whole entry, looked up): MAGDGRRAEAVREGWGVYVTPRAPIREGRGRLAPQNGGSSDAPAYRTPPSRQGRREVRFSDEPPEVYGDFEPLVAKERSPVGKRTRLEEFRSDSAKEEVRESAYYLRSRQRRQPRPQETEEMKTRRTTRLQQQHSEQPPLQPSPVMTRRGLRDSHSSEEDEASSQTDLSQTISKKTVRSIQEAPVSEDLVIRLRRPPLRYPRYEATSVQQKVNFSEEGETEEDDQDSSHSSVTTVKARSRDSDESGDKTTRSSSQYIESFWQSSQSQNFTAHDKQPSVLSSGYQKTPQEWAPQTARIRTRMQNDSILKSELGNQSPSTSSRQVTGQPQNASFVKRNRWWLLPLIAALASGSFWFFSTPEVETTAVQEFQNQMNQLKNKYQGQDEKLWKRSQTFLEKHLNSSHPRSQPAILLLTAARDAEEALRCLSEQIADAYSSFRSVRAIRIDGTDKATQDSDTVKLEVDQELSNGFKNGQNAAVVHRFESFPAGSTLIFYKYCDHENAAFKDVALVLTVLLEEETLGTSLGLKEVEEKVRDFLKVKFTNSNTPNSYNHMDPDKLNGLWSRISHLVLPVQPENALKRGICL
Structure (SMILES),composite z-score [1],composite z-score [2],composite z-score [3],z-score [4],composite z-score [5],composite z-score [6],composite z-score [7],composite z-score [8],composite z-score [9],composite z-score [10],composite z-score [11],z-score [12],composite z-score [13],composite z-score [14],composite z-score [15],composite z-score [16],composite z-score [17],composite z-score [18],composite z-score [19],composite z-score [20]
COC(=O)CC=C1c2ccccc2[C@H](OC)[C@H]1C,-0.0214,-0.314,-0.624,0.0124 (inactive),0.0785,-0.234,0.33,0.0242,0.485,1.05,-0.887,-0.154,0.398,-0.452,-0.746,-0.0981,-0.138,-0.172,-0.035,-0.545
COc1ccc(COC(=O)NN=C2C[C@@H](O)[C@@H](O)[C@@H]3[C@@H]4C(=O)N(Cc5ccccc5)C(=O)[C@@H]4CC[C@@H]23)cc1,0.0233,-0.12,-0.249,-0.221 (inactive),0.193,0.256,0.375,0.253,0.227,-0.0039,0.183,0.605,0.379,-0.234,-0.515,-0.128,0.0278,-0.216,0.0762,-0.125
CC=CC1=C(CO)[C@H](O)[C@H]2O[C@H]2[C@@H]1O,0.134,-0.416,-1.13,0.666 (inactive),0.733,0.403,0.148,0.608,0.943,0.161,-0.342,0.382,1.06,-0.849,-1.1,-0.0236,-0.282,-0.244,-0.193,0.495
CC(C)(C)N1C(=O)[C@H]2[C@@H]3C(=CC[C@H]2C1=O)C(=O)[C@H]1O[C@H]1[C@H]3O,1.09,-0.366,-0.779,3.47 (inactive),0.0491,0.138,0.144,-0.162,0.512,0.555,-2.12,-4.79,0.341,-1.08,-1.48,-0.0735,-0.273,-0.571,-0.139,-0.0321
C=CC[C@@H]1C=C[C@H](ON=C(C)CCN2CCCCc3nc(C)c(C)cc32)[C@@H](CO)O1,1.14,-0.406,-0.804,-0.102 (inactive),0.497,1.29,1.51,1.43,1.63,1.5,0.322,-0.197,1.25,-0.937,-1.72,-0.0276,0.0684,-0.444,0.533,-0.102
CCOC(=O)[C@H](Cc1ccccc1)NC(=O)CCC1CC(OC(=O)NCc2cccc3ccccc23)CC2(CCCC(COC(=O)NCCc3ccc(Cl)cc3)O2)O1 (stereo not given in full),0.519,-0.217,-0.603,-0.84 (inactive),0.718,0.24,0.104,0.588,0.621,0.145,1.02,0.246,0.366,1.14,-0.369,-0.0738,-0.153,0.793,0.289,0.429
COC(=O)[C@H](CCSC)NC(=O)CC=C[C@@H](C)CO,-0.0481,-0.34,-1.47,-0.0982 (inactive),1.26,1.28,1.53,1.46,1.97,-1.91,0.264,0.748,1.58,-1.12,-2.32,0.149,-0.0192,-0.394,1.21,-0.614
COc1ccc(COC(=O)NN=C2C[C@@H](O)[C@@H](O)[C@@H]3[C@@H]4C(=O)N(C(C)(C)C)C(=O)[C@@H]4CC[C@@H]23)cc1,0.182,-0.163,-0.64,0.992 (inactive),0.189,0.787,0.314,0.967,1.16,-0.105,0.653,-0.828,1.27,1.19,-0.306,-0.0566,-0.0626,0.0498,0.207,0.751
COC(=O)[C@H](C)NC(=O)CCC1CC(OC(=O)NCc2cccc3ccccc23)CC2(CCCC(COC(=O)NCCCN3CCCC3=O)O2)O1 (stereo not given in full),0.666,-0.102,-0.279,-0.915 (inactive),0.92,1.17,0.929,0.91,0.77,-0.503,1.28,-0.0695,0.943,0.895,0.0029,-0.124,-0.455,-0.436,0.919,0.39
CCOC(=O)[C@H](CC(C)C)NC(=O)CCC1CC(OC(=O)NCc2ccc3c(c2)OCO3)CC2(CCCC(COC(=O)NCCc3ccccc3OC)O2)O1 (stereo not given in full),0.608,-0.0877,-0.497,0.0955 (inactive),0.533,1.27,0.461,1.01,0.434,-0.344,1.31,-0.621,0.613,0.618,-0.375,-0.298,-0.0626,-0.41,0.389,0.556
O=C1[C@H]2[C@H]3[C@H](O)[C@H](O)CC(=NOCc4ccccc4)[C@H]3CC[C@H]2C(=O)N1C1CCCCC1,0.817,-0.163,-0.301,0.395 (inactive),0.378,0.338,0.511,0.448,0.79,-0.0077,0.656,0.409,0.531,0.55,0.158,-0.0572,0.0754,0.165,-0.106,1.01
COC(=O)[C@@H]1CC[C@H](C)[C@@H](c2ccc(Br)cc2)N1,-0.725,0.297,0.321,-0.181 (inactive),-0.0529,-0.879,0.377,-0.391,0.187,0.894,-1.28,-0.178,0.0281,-0.0261,0.394,0.0375,0.261,0.101,0.488,0.234
